Compound activity as filed in PubChem BioAssay.
p53ts 32C kill: qHTS Screen for Compounds that Selectively Target Cancer Cells with p53 Mutations: Cytotoxicity of p53ts Cells at the Permissive Temperature; H1299-p53A138V at 32C, ATP luminescence viability, 24 h; Potency, µM (top dose mostly 46.1 µM), without a hit: at the highest dose activity change, negative = cytotoxicity, most hits filed as cytotoxic; 130,000 compounds, 0.93% hits; AID 924, 2007;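 further: 0% = DMSO and -100% = full killing by reference compound; nearly all actives have a fitted effect of over 55% in size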
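Viability by ATPlite luminescence after 24 h compound treatment (up to 46 uM) at the permissive 32C. Cells are H1299 carrying p53 A138V. Scale runs from DMSO basal to 100 uM tamoxifen as full kill; AC50 from Hill fits.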
p53ts 39C kill: qHTS Screen for Compounds that Selectively Target Cancer Cells with p53 Mutations: Cytotoxicity of p53ts Cells at the Nonpermissive Temperature; AID 902, 2007; 130,000 compounds, 1.5% hits; Potency, µM (series often up to 46.1 µM), for inactives: at the top dose activity change, negative = cell killing, actives largely listed as cytotoxic; H1299-p53A138V viability at 39C, ATP luminescence, 24 h; further: on the % scale 0 is the no-effect control and ±100 the full control effect; nearly all actives have a fitted effect of over 55% in size
Imprint erasure: qHTS Assay for Compounds that Induce Erasure of Genomic Imprints. mouse ES Peg3-LacZ reporter, beta-gal luminescence, 40 h. Potency, µM (titrated, usually from 60.7 µM), without a hit: at the highest dose activity change, positive = activation, actives largely listed as activators. 110,000 compounds, 0.02% hits. AID 1948, 2009
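Gelatin-coated wells received 300 freshly trypsinized female ES cells with a Peg3LacZ-Neo reporter on the maternal allele, then incubated 40 hours at 37C. BetaGlo was added for 5 minutes at room temperature before a single luminescence read.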
IkB signaling: IkB Signaling; Potency, µM (series often up to 57.1 µM), without a hit: top-dose IkBa stabilization activation; ABC-DLBCL IkBa-CBG/CBR dual luciferase ratio, 4 h; response scale: scaled: untreated 0%, proteasome inhibitor 100%; 110,000 compounds, 0.04% hits; active means well fitted curve in the direction sought with a large enough effect in the signal ratio, not every such curve was filed as active; inconclusive means small, poorly fitted or top-dose-only effect, or a change in a side signal; the % refers to the signal ratio;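 further: the direction sought is a rising ratio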
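Curves were fitted separately to fusion (green), unfused (red) and ratio luminescence, then classed by r2, magnitude and activity. Cells: OCI-Ly3, 4 h compound plus doxycycline at 37C; 10 uM MG-132 defined full response.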
Numbers without * were called inactive; ? = inconclusive; . = not tested or not shown; ! = a repeat was not active; [ ] = another dose, or the depositor's remark. The list is not random: actives were taken first. Their share in the collection is about 1.8%. Unless noted, the call rests on the fitted dose curve; in most records, active means well fitted curve in the direction sought with a large enough effect; inconclusive means small, poorly fitted or top-dose-only effect, or another doubt; inactive means no such curve, though single readings can be large; an effect the other way counts as inactive or inconclusive. Potency means the concentration at half of the fitted maximal effect.

SMILES	p53ts 32C kill	p53ts 39C kill	Imprint erasure	IkB signaling
O=C(Cc1cc(=O)[nH]c(=O)[nH]1)NCC1CCCO1 (stereo not drawn)	-10%	20µM*	-26%	?
O=C(NCc1ccc(F)cc1)c1cc2cccc3c2n1CCS3	-14%	-6%	-16%[10.9 µM]	?
CCc1ccc(NC(=O)c2ccc3c(=O)n4nc(Nc5ccccc5C)sc4nc3c2)cc1	13µM*	?	5%[10.9 µM]	?
Oc1ccc(OCc2ccccc2)cc1	-11%[20.6 µM]	-18%[20.6 µM]	-50%[16.8 µM]	-10%[25.6 µM]
CN(C)CCC(=O)[C@@]1(O)CC[C@H]2[C@H]3CC=C4C[C@@H](O)CC[C@]4(C)[C@H]3CC[C@]21C	9%[9.22 µM]	-5%[9.22 µM]	-28%[10.9 µM]	5µM*
Cc1cc(=O)[nH]c2nnc(SCC(=O)Nc3ccc(F)cc3F)n12	12%	6%	13%[10.9 µM]	4%
c1cncc(-c2csc(NCc3ccco3)n2)c1	-18%	-21%	.	.
O=C(CN1C(=O)COc2ccc(S(=O)(=O)NC3CCCC3)cc21)NCc1ccccc1Cl	-5%	.	.	.
c1ccc2c(NC3CCNCC3)nc(-c3ccoc3)nc2c1	2%	1%	26%	0%[11.4 µM]
O=C(N[C@@H](Cc1ccccc1)C(=O)CCl)OCc1ccccc1	4µM*	3.2µM*	-30%	?
CCc1ccc(NC(=O)CC2C(=O)N(c3ccc(OC)cc3)C(=O)N2Cc2cccs2)cc1 (stereo not drawn)	2%	-3%	19%[10.9 µM]	1%
Cc1cccc(C)c1Nc1c(-c2ccc(N3CCOCC3)cc2)nc2ncccn12	18%	-14%	-14%[10.9 µM]	-2%
Cc1ccc(O)c(C(=O)CC(=O)c2cccc(F)c2)c1	-14%	-11%	-25%	-2%
CCC(C)c1ccc(OCC(=O)Nc2ccc(-c3nc4ncccc4o3)cc2)cc1 (stereo not drawn)	?	10µM*	-18%[10.9 µM]	-1%
N#Cc1c(NC(=O)c2nc3ncccn3n2)sc2c1CCCCC2	13µM*	13µM*	-12%	1%
C=CCn1c(-c2ccc(OC)cc2)nc2ccccc21	16µM*	?	-40%	-1%
COc1cc(Cl)c(C)cc1NC(=O)Cn1ncc2c1-c1cc(C)ccc1OC2	-3%	13µM*	-9%[10.9 µM]	-4%
CCCC[C@@H]1C[C@H]1C(NC(=O)c1ccccc1)c1ccc(Cl)cc1 (stereo partly drawn)	-3%	-8%	-16%	.
CCn1c(CN2CCOCC2)nc2cc(NC(=O)c3ccccc3[N+](=O)[O-])ccc21	-3%	4%	9%[10.9 µM]	?
COc1ccc(-n2ccnc(NCc3ccccc3OC)c2=O)cc1	-5%	-9%	12%[10.9 µM]	-1%
COc1ccc(-n2nnnc2S(=O)(=O)CC(=O)N2CCCCC2)cc1	20µM*	?	-35%	?
COc1cc(-c2nc3ccc(Cl)cn3c2Nc2ccc3c(c2)OCO3)ccc1O	-24%	?	8%[10.9 µM]	?
c1ccc2c(c1)Cn1c-2nc2ccccc21	13µM*	7.9µM*	-89%	?
CCc1ccc(C2=C(C)C(N3CCC(C(=O)Nc4ccc(F)cc4)CC3)=NS2(=O)=O)cc1	?	10µM*	-10%[10.9 µM]	?
Cc1cc(C(=O)Nc2ccc3c(c2)OCCO3)c(C)o1	16µM*	13µM*	-84%	16%
SMILES	p53ts 32C kill	p53ts 39C kill	Imprint erasure	IkB signaling
CCN(CC)c1ccc(NC(=O)c2ccc(Br)o2)cc1	13µM*	?	-52%	3%
N#Cc1cccc(-c2nc(NCc3cccs3)c3ccccc3n2)c1	-17%	-24%	6.3µM*	1%[11.4 µM]
Cn1c(/C(C#N)=C/c2ccccc2Br)nc2ccccc21	10µM*	?	-14%[10.9 µM]	?
CCN(C(=O)c1ccc(C(=O)N(CC)c2ccccc2C)cc1)c1ccccc1C	8%	16%	-8%[10.9 µM]	?
Cc1cc(C(C)(C)CC(C)(C)C)ccc1OCCOCC[N+](C)(C)Cc1ccccc1	25µM*!	25µM*!	-33%	3%[25.6 µM]
C=C[C@@](C)(O)CC[C@H]1[C@]2(C)CCCC(C)(C)[C@H]2CC[C@]1(C)O	.	.	.	1%[11.4 µM]
